Screening data: PubChem, National Center for Advancing Translational Sciences (NCATS)
NS1 function inh = inhibitors of influenza NS1 protein function | actives 0.4% (n = 270,000) | Potency, µM (titrated, usually from 46.1 µM), without a hit: at the top dose activity, positive = more growth; calls by dose curve; note: actives are rising curves; nearly all actives have a fitted effect of over 50% in size
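Growth recovery, yeast-based: influenza A NS1 expressed in S. cerevisiae causes slow growth, and suppressors are detected by OD600. The parent strain without NS1 is used as positive control.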
Sm TGR inh = S. mansoni TGR enzyme inhibition; Q962Y6; purified TGR, DTNB reduction, TNB absorbance 405 nm; Potency, µM (highest dose often 114 µM), for the others: at the highest dose activity change, negative = inhibition, actives largely listed as inhibitors; actives 3% (n = 360,000); note: % is set by controls: 0 for no effect and ±100 for the full control effect; nearly all actives have a fitted effect of over 60% in size
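Kinetic colorimetric format: TGR-catalysed, NADPH-driven DTNB reduction monitored via TNB absorbance. Enzyme dispensed at 20 nM; compound exposure 15 min at room temperature before reaction start.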
Pf growth 48h = P. falciparum growth inhibition at 48 hours (one generation); P. falciparum luciferase growth in erythrocytes, 48 h; Potency, µM (doses to about 28.7 µM), inactives show at the highest dose activity change, negative = inhibition, actives largely listed as inhibitors; actives 5.9% (n = 310,000); note: % is set by controls: 0 for no effect and ±100 for the full control effect
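Parasite viability was followed by luminescence of a genomically integrated firefly luciferase. Cultures held 0.1% parasitemia at 2% hematocrit (final), incubated under 5% CO2 at 37 C.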
AMA1 RON2 block = inhibitors of Plasmodium falciparum AMA1-RON2 interaction; AlphaScreen AMA1-biotinylated RON2 peptide binding; Potency, µM (doses to about 58.2 µM), without a hit: at the highest dose activity change, negative = inhibition, hits mostly inhibitors; actives 0.2% (n = 360,000);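 note: 0% = vehicle wells and -100% = peptide control; nearly all actives have a fitted effect of over 45% in size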
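AMA1 (3D7) with his tag at 25 nM final met compounds first, then biotinylated RON2 peptide at 25 nM; detection used donor plus acceptor beads, 10 µg/mL apiece, read by AlphaScreen after 30 min at room temperature.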
Pf growth 96h = P. falciparum growth inhibition at 96 hour, primary screen for plastid delayed-death inhibitors; Potency, µM (highest dose often 28.7 µM), for inactives: top-dose activity change, negative = inhibition, most hits filed as inhibitors; AID 504834; P. falciparum luciferase reporter growth, 96 h; actives 6.9% (n = 320,000); note: % is set by controls: 0 for no effect and ±100 for the full control effect
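Plates of compound plus infected erythrocytes (2% hematocrit, 0.05% parasitemia final) incubate 96 hours, 37 C, 5% CO2. Detection reagent added; reduced luminescence from the parasites' luciferase reporter flags inhibition.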
Numbers without * were called inactive; ? = inconclusive; nt = no result shown; [ ] = dose if it differs, or a comment. An excerpt weighted towards active compounds, which were near 11% of everything screened. Unless noted, calls come from the whole dose curve; as a rule, active = well fitted curve in the direction sought with a large enough effect; inconclusive = small, poorly fitted or top-dose-only effect, or another doubt; inactive = no such curve, though single readings can be large; an effect the other way counts as inactive or inconclusive. Potency is the fitted concentration of half-maximal effect.

SMILES | NS1 function inh | Sm TGR inh | Pf growth 48h | AMA1 RON2 block | Pf growth 96h
Cc1cccc(Cc2nnc(CCC(=O)NCc3cn4ccccc4n3)o2)c1 | 9% | 6% | -8% | -5% | -21%
COCCNC(=O)c1cc2c(=O)[nH]c3ccccc3c2s1 | 3% | 12% | ? | 2% | 1.2µM*
COc1ccc(Cn2c(=O)c3cccnc3n(CC(=O)Nc3c(C)cc(C)cc3C)c2=O)cc1 | nt | 3% | nt | nt | nt
O=C(NCC1CCCN1S(=O)(=O)c1cccs1)c1cccc([N+](=O)[O-])c1 (stereo not given) | nt | -9% | -24% | -5% | 1%
COCCn1c(SCC(=O)N(C(C)C)C(C)C)nnc1-c1cc2ccccc2cc1O | -6% | ? | ? | -7% | ?
COCCCNC(=O)CSc1nc2cc(S(=O)(=O)N3CCCCC3)ccc2o1 | nt | -12% | -24% | -2% | ?
c1ccc2c(c1)nc(N1CCCCCC1)c1nncn12 | nt | nt | nt | 0% | nt
COc1ccc(S(=O)(=O)N2CCC(C(=O)Nc3ccc(F)cc3)CC2)c2cccnc12 | nt | 1% | 1µM* | 5% | 0%
CCOC(=O)CCC(=O)O[C@H]1[C@H](O[C@@H]2[C@@H](C)[C@H](O[C@H]3C[C@@](C)(OC)[C@@H](O)[C@H](C)O3)[C@@H](C)C(=O)O[C@H](CC)[C@@](C)(O)[C@H](O)[C@@H](C)C(=O)[C@H](C)C[C@@]2(C)O)O[C@H](C)C[C@@H]1N(C)C | -18% | -14% | -13% | 13% | 5.2µM*
COc1ccc(CCNC(=O)c2nnn(-c3cc(C)cc(C)c3)c2N)cc1OC | 16% | ? | ? | 5% | 3.7µM*
CN(C)c1cc2c(cc1NC(=O)c1ccc(F)cc1)n(C)c(=O)n2C | nt | -19% | nt | nt | nt
COc1ccc(C(CNC(=O)c2cccc(NS(=O)(=O)c3ccccc3)c2)N2CCCC2)cc1 (stereo not given) | nt | nt | nt | -3% | nt
COc1ccc(N2CCN(CCNC(=O)C3CC(=O)N(C4CCCC4)C3)CC2)cc1 (stereo not given) | -11% | 7% | 17% | 0% | 1.9µM*
CCOc1ccccc1CNC(=O)c1cc(-c2ccc(C)c(C)c2)nc2ccccc12 | nt | -1% | nt | nt | nt
O=[N+]([O-])c1cccc(N2Cc3ccccc3C2)c1 | 2% | -12% | 47% | -11% | 61%
Fc1ccc(C2=CCN(C(c3ccc(Cl)cc3)c3nnnn3Cc3ccccc3)CC2)cc1 (stereo not given) | 10% | -13% | 12µM* | -6% | -22%
CCOc1cccc(=O)c2c(C)n(Cc3ccco3)c(C)c12 | 12% | 40µM* | 9.3µM* | 13% | ?
O=CN1CCCN(C(=O)CC2C(=O)NCCN2Cc2cccc(Oc3ccccc3)c2)CC1 (stereo not given) | 2% | 13µM* | -4% | 15% | ?
C[C@H](CO)N1C[C@H](C)[C@@H](CN(C)S(=O)(=O)c2ccccc2C#N)OCc2cnnn2CCCC1=O | nt | nt | nt | 7% | nt
CC(Nc1cc(N2CCOCC2)ccc1[N+](=O)[O-])c1ccccc1 (stereo not given) | 13% | -9% | ? | 1%[2.32 µM] | -13%
COc1ccc(S(N)(=O)=O)cc1C(=O)OCC(=O)Nc1ncc(Cl)c(C)c1Cl | nt | nt | nt | -3% | nt
CC(=O)Nc1ccc(NC(=O)COc2ccc(S(=O)(=O)N3CCCC3)cc2)cc1 | 4% | 1% | ? | 8% | ?
COc1cc(/C=C/c2cccc[n+]2C)ccc1OCC(=O)Nc1ccccc1 | -4% | -5% | 1µM* | -9% | 0%
CCOC(=O)N1CCC(NS(=O)(=O)c2cc(Br)cc3c2N(C(=O)CC)CC3)CC1 | -11% | 0% | 8.3µM* | -6% | -2%
Cc1ccc(C(=O)N2N=C(c3cccc(NS(C)(=O)=O)c3)CC2c2cccs2)cc1 (stereo not given) | ? | 4% | 19%[0.00184 µM] | 1% | ?
SMILES | NS1 function inh | Sm TGR inh | Pf growth 48h | AMA1 RON2 block | Pf growth 96h
COc1ccc(CN2C(=O)C(O)(CC(=O)c3ccc4c(c3)OCO4)c3ccccc32)cc1OC (stereo not given) | -1% | 0% | nt | -6% | 5.9µM*
Fc1ccccc1C1c2cccn2CCN1C(=S)Nc1ccc(Br)cc1 (stereo not given) | 15% | -25% | -14% | 40% | -6%
COc1ccccc1C1Nc2cccc3cccc(c23)N1 | -34% | ? | ? | -28% | -10%
O=C(Nc1ccc(F)c(Cl)c1)C1CCCN(c2ncnc3onc(-c4ccc(F)cc4)c23)C1 (stereo not given) | nt | 50µM* | nt | nt | nt
Cc1sc2nc(CN3CCN(c4ccc(O)cc4)CC3)[nH]c(=O)c2c1C | 0% | ? | ? | 19% | 12µM*
O=C(Nc1cnc2ccccn2c1=O)c1ccc(F)cc1 | ? | 3% | 172% | -10% | 13µM*
COc1cc(NC(=O)Cc2cccs2)cc(OC)c1 | 1% | -5% | 1% | 0% | 10µM*
CSc1ccc(Cl)c(C(=O)Nc2ccc(C)cn2)c1 | -2% | nt | 24% | 4% | 2%
Cc1cc(Br)ccc1OCCCCNCCO | 2% | 2% | ? | -7% | 10µM*
CCN(Cc1ccc(OC)c(F)c1)C(=O)/C=C/c1ccc(S(=O)(=O)N2CCOCC2)cc1 | nt | -2% | 10µM* | 2% | 9.3µM*
CCOCc1cnc(C)nc1NCC(=O)c1c(C)[nH]c2ccccc12 | -8% | 3% | 2.1µM* | -11% | 1.7µM*
COc1ccc(-n2c(/C=C/c3ccc(O)cc3)nc3ccccc3c2=O)cc1 | -9% | 4% | ? | 2% | -16%
CC(=O)c1ccc(-n2c(CCC(=O)O)ccc2-c2cccs2)cc1 | 25% | 0.89µM* | 21% | -6% | 51%
Cc1ccc(S(=O)(=O)c2cnc(-c3ccccc3)nc2N2CCN(C)CC2)cc1 | -3% | 20% | ? | -10% | 10µM*
Cc1ccccc1C(=O)NC1CCS(=O)(=O)C1 (stereo not given) | 0% | 2% | 2% | 7% | nt
O=C(Nc1ccc(S(=O)(=O)N2CCOCC2)cc1)c1ccc(CN2CCc3ccccc3C2)cc1 | 4% | 3% | 12µM* | -10% | -62%
CCOc1cc(C(=O)Nc2ccc(S(=O)(=O)Nc3nnc(CC)s3)cc2)cc(OCC)c1OCC | 11% | -11% | ? | -8% | ?
C#Cc1ccc([C@H]2C=C(C(=O)OCC=C)O[C@@H](OCCCCO)C2)cc1 | nt | nt | nt | 20% | nt
COC(=O)C1=C(c2ccc(F)cc2OCc2ccccc2)C[C@@H]2CC[C@H]1N2C(=O)NCc1ccc(OC)cc1 | nt | 7% | 13µM* | -4% | ?
COc1ccc(-n2nnnc2SCC(=O)c2cccc(OC)c2)cc1 | 3% | 26% | 9% | -1% | ?
